Assay outcomes from PubChem.
BRCT PPI green: inhibitors of human BRCA1 BRCT-phosphoprotein interaction (green fluorophore) | P38398 | BRCA1 BRCT-phosphopeptide binding, green fluorescence polarization | Potency, µM (highest dose often 76.9 µM), usual class: inhibitors | 75,000 compounds, 0.05% hits
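Fluorescence polarization: His-tagged BRCT (~35 kDa BRCA1 C-terminus, 250 nM) bound to 100 nM fluorescein-labeled phosphorylated 10-aa BACH1 peptide, pH 7.3 phosphate buffer with DTT and Tween 20. Compounds incubated 12 min at room temperature; inhibition read as lowered polarization.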
BRCT PPI red: inhibitors of human BRCA1 BRCT-phosphoprotein interaction (red fluorophore); P38398; BRCT-phosphopeptide binding, red fluorescence polarization; Potency, µM (highest dose often 76.9 µM), actives largely listed as inhibitors; 75,000 compounds, 0.03% hits; AID 892
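Rhodamine-labelled pBACH1 10-mer (100 nM) bound to BRCT domain (100 nM) at pH 7.3; compounds incubated 12 min room temperature, polarization read. Free peptide defines full inhibition; unlabelled decapeptide titrated as control.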
HEK293 cAMP cs: parental HEK293 cAMP activation (counter-screen); parental HEK293 CNG cAMP sensor, membrane potential fluorescence; Potency, µM (series often up to 57.1 µM), hits mostly activators; 73,000 compounds, 2.5% hits; AID 938; note: nearly all actives have a fitted effect of over 55% in size
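Parental HEK 293 cells stably expressing a cAMP-gated CNG channel were loaded with membrane potential dye containing 100 uM RO 20-1724 for 60 min. Compound added for 30 min; depolarization read as fluorescence intensity at 590 nm.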
TsaE inh: YjeE (TsaE) inhibition, E. coli; purified YjeE enzyme, qHTS inhibition assay; Potency, µM; 71,000 compounds, 0.05% hits
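Purified YjeE (10 uM) with BODIPY Texas Red-labeled ADP probe (2 uM); compounds pin-transferred, 15 min at room temperature. Binding inhibition read as decreased fluorescence polarization; ADP titration as control.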
TSHR ag: TSH receptor (human) agonism. 73,000 compounds, 0.48% hits. Potency, µM (top dose mostly 57.1 µM), actives largely listed as activators. HEK293-CNG-TSHR cells (CNG channel as cAMP sensor), membrane potential dye, cAMP. AID 926; active = well fitted activation curve with a large enough effect in the main read-out, with a control signal flat, not every such curve was filed as active; inconclusive = small, poorly fitted or top-dose-only effect, or a change in a side signal; inactive = no such curve, though single readings can be large or run the other way; reference of the percent scale not stated here;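 note: the control signal comes from parental cells without the receptor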
Target sequence (P16473 whole entry, looked up): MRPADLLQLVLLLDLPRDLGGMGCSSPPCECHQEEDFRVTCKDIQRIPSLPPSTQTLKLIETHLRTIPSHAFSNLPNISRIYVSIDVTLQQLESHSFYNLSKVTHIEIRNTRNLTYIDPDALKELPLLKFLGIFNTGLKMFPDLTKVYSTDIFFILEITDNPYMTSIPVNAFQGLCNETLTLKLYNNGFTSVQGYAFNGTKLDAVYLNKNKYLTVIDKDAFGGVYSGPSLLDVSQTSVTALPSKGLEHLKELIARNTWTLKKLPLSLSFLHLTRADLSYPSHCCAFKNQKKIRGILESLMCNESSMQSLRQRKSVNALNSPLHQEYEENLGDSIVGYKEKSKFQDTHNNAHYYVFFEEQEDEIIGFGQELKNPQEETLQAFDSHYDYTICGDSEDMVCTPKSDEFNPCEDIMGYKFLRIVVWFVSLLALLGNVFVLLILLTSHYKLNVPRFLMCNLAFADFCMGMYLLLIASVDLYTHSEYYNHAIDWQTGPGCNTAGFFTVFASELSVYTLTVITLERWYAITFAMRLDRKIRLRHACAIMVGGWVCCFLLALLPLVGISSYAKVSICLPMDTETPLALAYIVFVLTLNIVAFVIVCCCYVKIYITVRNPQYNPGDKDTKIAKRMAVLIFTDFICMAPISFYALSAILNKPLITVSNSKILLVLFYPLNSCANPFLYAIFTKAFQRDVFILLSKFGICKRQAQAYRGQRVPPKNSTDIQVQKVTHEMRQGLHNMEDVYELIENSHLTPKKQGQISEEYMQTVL
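HEK 293 cells stably expressing TSHR and a cAMP-gated CNG channel; parental CNG-only cells as counterscreen. Cells preloaded 60 min with membrane potential dye plus 100 uM RO 20-1724, then compound 30 min; fluorescence read at 590 nm.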
Pol III holo inh: DNA polymerase III holoenzyme inhibition. Potency, µM (doses to about 57.1 µM). reconstituted DNA polymerase III holoenzyme replication, biochemical. 71,000 compounds, 0.25% hits. AID 603
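Reconstituted *E. coli* holoenzyme (0.35 nM Pol III, 1 nM beta, 154 nM SSB, 2 nM primase) was preincubated with compound for 15 min at RT. Synthesis on 1.4 nM ssM13Gori ran 35 min, then was stopped with PicoGreen/EDTA and read as dsDNA fluorescence.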
Numbers stand for hits; ! = a repeat was not active; [ ] = remark or other dose. Most compounds without a hit are left out; they make up all but 3.2% or so of the library. Unless noted, calls come from the whole dose curve; as a rule, active = well fitted curve in the direction sought with a large enough effect; inconclusive = small, poorly fitted or top-dose-only effect, or another doubt; inactive = no such curve, though single readings can be large; an effect the other way counts as inactive or inconclusive.

For COc1cc(-c2nnc(CSc3nc4ccccc4s3)o2)cc(OC)c1OC the results were BRCT PPI green inactive, BRCT PPI red inactive, HEK293 cAMP cs 32µM, TsaE inh inactive, TSHR ag inconclusive and Pol III holo inh inactive.
CCCC(C)C(=O)Nc1ccc(Cl)cn1 (configuration not stated) was read as BRCT PPI green inactive, BRCT PPI red inactive, HEK293 cAMP cs inactive, TsaE inh inactive, TSHR ag inactive and Pol III holo inh inactive.
Screening CCOC(=O)C1=C(C)Nc2ncnn2C1c1ccc2c(c1)OCO2 (configuration not stated) returned BRCT PPI green inactive, BRCT PPI red inactive, HEK293 cAMP cs inactive, TsaE inh inactive, TSHR ag 3.16µM and Pol III holo inh inactive.
c1ccc2c(CSCc3cccc4ccccc34)cccc2c1 was read as BRCT PPI green inactive[15.4 µM], BRCT PPI red inactive[15.4 µM], HEK293 cAMP cs inactive[11.4 µM], TsaE inh inactive, TSHR ag inactive[11.4 µM] and Pol III holo inh inactive[11.4 µM].
CC1CCN(c2ccc(C(=O)O)cc2)CC1 was read as BRCT PPI green inactive, BRCT PPI red inactive, HEK293 cAMP cs inactive, TsaE inh inactive, TSHR ag inactive and Pol III holo inh inactive.
Screening Cc1ccc(-n2nc(C)c(C3C(C#N)=C(N)OC4=C3C(=O)CC(C)(C)C4)c2Cl)cc1 (configuration not stated) returned BRCT PPI green inactive, BRCT PPI red inactive, HEK293 cAMP cs 25µM, TsaE inh inactive, TSHR ag inconclusive and Pol III holo inh inactive.
Screening C=CCn1c(C)c(C(C)=O)c(N2CCOCC2)nc1=S returned BRCT PPI green inactive, BRCT PPI red inactive, HEK293 cAMP cs inactive, TsaE inh inactive, TSHR ag inactive and Pol III holo inh inactive.
N#Cc1cc2cc3c(cc2nc1SCC(=O)OC1CCCCC1)OCO3 was read as BRCT PPI green inactive, BRCT PPI red inactive, HEK293 cAMP cs 15.8µM, TsaE inh inactive, TSHR ag inconclusive and Pol III holo inh inactive.
For COC(=O)c1c(NC(=O)Cc2cccs2)sc(C(=O)N2CCCCC2)c1C the results were BRCT PPI green inactive, BRCT PPI red inactive, HEK293 cAMP cs inconclusive, TsaE inh inactive, TSHR ag inconclusive and Pol III holo inh inactive.
COc1ccccc1CNc1cc(-c2ccccc2OC)ncn1 was read as BRCT PPI green inactive, BRCT PPI red inactive, HEK293 cAMP cs 16µM, TsaE inh inactive, TSHR ag inconclusive and Pol III holo inh inactive.
`C[C@]12CC[C@H]3c4ccc(O)cc4CC[C@@H]3[C@H]1C/C(=N/O)[C@H]2O` gave BRCT PPI green inactive[15.4 µM], BRCT PPI red inactive[15.4 µM], HEK293 cAMP cs inactive[11.4 µM], TsaE inh inactive, TSHR ag inactive[11.4 µM] and Pol III holo inh inactive[11.4 µM].
Screening COc1ccccc1N1CCN(C(c2ccc(Cl)cc2)c2nnnn2C(C)(C)C)CC1 (configuration not stated) returned BRCT PPI green inactive, BRCT PPI red inactive, HEK293 cAMP cs 2µM, TsaE inh inactive, TSHR ag inconclusive and Pol III holo inh inactive.
Screening COc1ccc(C(C)=O)cc1COC(=O)c1cc(C)oc1C returned BRCT PPI green inactive, BRCT PPI red inactive, HEK293 cAMP cs 25µM, TsaE inh inactive, TSHR ag inconclusive and Pol III holo inh inactive.
For COC(=O)[C@@]1(Cc2ccc(OC)cc2)[C@H]2c3cc(C(=O)N(C)C)n(Cc4ccccn4)c3C[C@H]2CN1C(=O)c1ccccc1 the results were BRCT PPI green inactive, BRCT PPI red inactive, HEK293 cAMP cs inconclusive, TsaE inh inactive, TSHR ag inconclusive and Pol III holo inh inactive.
For O=C(CSc1nnnn1-c1ccccc1)CC(=O)Nc1ccc(Cl)cc1 the results were BRCT PPI green inactive, BRCT PPI red inactive, HEK293 cAMP cs inactive, TsaE inh inactive, TSHR ag inactive and Pol III holo inh inactive.
For CN1CCN(C(c2ccccc2)c2ccccc2)CC1 the results were BRCT PPI green inactive[3.08 µM], BRCT PPI red inactive, HEK293 cAMP cs inactive, TsaE inh inactive, TSHR ag inactive and Pol III holo inh inactive.
Screening Cc1ccc(-c2nnc(CSc3nnc(COc4ccccc4)n3-c3ccc(C)cc3)o2)cc1 returned BRCT PPI green inactive, BRCT PPI red inactive, HEK293 cAMP cs 25µM, TsaE inh inactive, TSHR ag inconclusive and Pol III holo inh inactive.
